Data published in PubChem BioAssay (NCATS).
Records with an inconclusive call do not appear. A call without a number means that no potency is given here. The source made the active and inactive calls. Calls follow the shape of the dose curve; as a rule, active = well fitted curve in the direction sought with a large enough effect; inconclusive = small, poorly fitted or top-dose-only effect, or another doubt; inactive = no such curve, though single readings can be large; an effect the other way counts as inactive or inconclusive.

Target: Arylsulfatase A (Homo sapiens) (UniProt P15289)
Test: qHTS screen for enhancers of Arylsulfatase A (ASA1): LOPAC Validation Assay (AID 720538)
Settings: ASA enzyme activity, LOPAC qHTS enhancer assay; series mostly up to 57.5 µM
Procedure, shortened: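 Cell-based enhancement test: residual ASA activity in SV40-transformed I179S patient fibroblasts is measured by pNCS turnover (0.5mM final, 14h, room temperature) following 48h compound incubation; higher fluorescence indicates activation.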

Sequence of Arylsulfatase A (Homo sapiens) (P15289 whole entry, looked up): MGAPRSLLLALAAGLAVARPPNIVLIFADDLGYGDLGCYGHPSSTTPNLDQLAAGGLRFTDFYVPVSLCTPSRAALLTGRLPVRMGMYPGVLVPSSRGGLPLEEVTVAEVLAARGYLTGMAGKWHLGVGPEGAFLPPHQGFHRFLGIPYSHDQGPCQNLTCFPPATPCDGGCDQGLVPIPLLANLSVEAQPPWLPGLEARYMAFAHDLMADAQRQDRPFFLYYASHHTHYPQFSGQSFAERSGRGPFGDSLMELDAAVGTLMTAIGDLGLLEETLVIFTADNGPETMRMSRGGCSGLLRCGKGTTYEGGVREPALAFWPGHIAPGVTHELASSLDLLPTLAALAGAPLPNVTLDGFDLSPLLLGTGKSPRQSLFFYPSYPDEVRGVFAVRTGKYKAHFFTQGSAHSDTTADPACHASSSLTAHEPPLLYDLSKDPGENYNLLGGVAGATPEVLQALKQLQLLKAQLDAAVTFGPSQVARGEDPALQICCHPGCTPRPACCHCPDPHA

Row | SMILES | Potency
1 | O=C(OCCN1CCOCC1)C1(c2ccccc2)CCCCC1 | inactive
2 | CC1CCN(CC[C@H]2CCCN2S(=O)(=O)c2cccc(O)c2)CC1 | inactive
3 | CCCCCCCCCCCCCCCCCCOC[C@H](COP(=O)([O-])OCC[N+](C)(C)C)OC | inactive
4 | O=c1onc2cnc3ccccc3n12 | inactive
5 | COc1cc(C(O)C(=O)O)ccc1O (stereo unspecified) | inactive
6 | O=C(O)C1=CCCNC1 | inactive
7 | CNCCNS(=O)(=O)c1cccc2cnccc12 | inactive
8 | NCCCCN | inactive
9 | CNc1cc(NS(=O)(=O)c2ccc(N)cc2)nc(NC)n1 | inactive
10 | CC(C)(C)c1cc(/C=C(\C#N)C(N)=S)cc(C(C)(C)C)c1O | inactive
11 | CC#CCOC(=O)c1c(C)nc2sc3c(c2c1N)CCC(O)C3 (stereo unspecified) | inactive
12 | CC(=O)O[C@H]1CC2(C)[C@@H](C[C@@H](O)[C@H]3[C@@]4(C)CC[C@@H](O)[C@@H](C)[C@@H]4CC[C@@]32C)C1=C(CCC=C(C)C)C(=O)O (stereo partly specified) | inactive
13 | O=c1ccc2c(OCCCCc3ccccc3)c3ccoc3cc2o1 | inactive
14 | C[C@@H](NCCc1ccc(O)cc1)[C@@H](O)c1ccc(O)cc1 | inactive
15 | Cc1cc(Cn2cnc3c2C[C@@H](C(=O)O)N(C(=O)C(c2ccccc2)c2ccccc2)C3)ccc1N | inactive
16 | N=C(N)SCCc1cnc[nH]1 | inactive
17 | C=CC[C@H](N)C(=O)O | inactive
18 | N[C@H](C(=O)O)[C@H](Cc1ccccc1)C(=O)O | inactive
19 | NC(N)=N[C@@H](CCC(=O)O)C(=O)O | inactive

Row | SMILES | Potency
20 | CC(=O)O[C@H]1Cc2ccccc2N(C(N)=O)c2ccccc21 | inactive
21 | CC(N)=O | inactive
22 | Nc1ccc(N2C(=O)c3ccccc3C2=O)c(Cl)c1 | inactive
23 | N[C@H](C(=O)O)[C@H]1C[C@@H]1C(=O)O | inactive
24 | CN1C2CCC1CC(OC(c1ccccc1)c1ccccc1)C2 (stereo unspecified) | inactive
25 | N[C@H](C(=O)O)[C@H](O)C(=O)O | inactive
26 | CCCCCC(O)CCCC(=O)O (stereo unspecified) | inactive
27 | CCCCCCCCCCCCCCC[C@H](O)[C@H](N)CO | inactive
28 | OC[C@H]1O[C@@H](n2cnc3cncnc32)[C@H](O)[C@@H]1O | inactive
29 | c1ccc2nc(C3=NCCN3)ccc2c1 | inactive
30 | CCCCCCCCCC(=O)NC(CN1CCOCC1)[C@H](O)c1ccccc1 (stereo partly specified) | inactive
31 | COc1ccccc1N1CCN(CCCNc2c(C)c(=O)n(C)c(=O)n2C)CC1 | inactive
32 | Nc1ccc(CCNc2ncnc3c2ncn3C2OC(CO)C(O)C2O)cc1 (stereo unspecified) | inactive
33 | CN(C)C(=O)/N=N/C(=O)N(C)C | inactive
34 | CCC(=O)N1CCN(C(=O)c2ccccc2)CC1 | inactive
35 | CCCn1c(=O)c2[nH]c(C3CCCC3)nc2n(CCC)c1=O | inactive
36 | O=C(O)/C(=C/c1c(C(=O)O)[nH]c2cc(Cl)cc(Cl)c12)c1ccccc1 | inactive
37 | CC1=C(C(=O)O)N2C(=O)[C@@H](NC(=O)C(N)C3=CCC=CC3)[C@H]2SC1 (stereo partly specified) | inactive
38 | CCC1(O)CC2CN(CCc3c([nH]c4ccccc34)[C@@](C(=O)OC)(c3cc4c(cc3OC)N(C)C3[C@]45CCN4CC=C[C@@](CC)([C@@H](OC(C)=O)[C@]3(O)C(=O)OC)[C@H]45)C2)C1 (stereo partly specified) | inactive

Tested on: not listed separately
Test: qHTS for compounds that reverse cellular toxicity of Amyloid beta (A-beta) peptide in yeast: LOPAC Validation Assay (AID 720559)
Settings: yeast expressing A-beta; series mostly up to 46.1 µM
Procedure, shortened: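 Here, A-beta-toxic yeast grow with test compounds at 30 C for 48 hr before optical density at 600 nm is recorded; data are normalized against DMSO and the FeCl3-clioquinol control.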

Row | SMILES | outcome
39 | O=C(OCCN1CCOCC1)C1(c2ccccc2)CCCCC1 | inactive
40 | CC1CCN(CC[C@H]2CCCN2S(=O)(=O)c2cccc(O)c2)CC1 | inactive
41 | CCCCCCCCCCCCCCCCCCOC[C@H](COP(=O)([O-])OCC[N+](C)(C)C)OC | inactive
42 | O=c1onc2cnc3ccccc3n12 | inactive
43 | COc1cc(C(O)C(=O)O)ccc1O (stereo unspecified) | inactive
44 | O=C(O)C1=CCCNC1 | inactive
45 | CNCCNS(=O)(=O)c1cccc2cnccc12 | inactive
46 | NCCCCN | inactive
47 | CNc1cc(NS(=O)(=O)c2ccc(N)cc2)nc(NC)n1 | inactive
48 | CC(C)(C)c1cc(/C=C(\C#N)C(N)=S)cc(C(C)(C)C)c1O | inactive
49 | CC#CCOC(=O)c1c(C)nc2sc3c(c2c1N)CCC(O)C3 (stereo unspecified) | inactive
50 | CC(=O)O[C@H]1CC2(C)[C@@H](C[C@@H](O)[C@H]3[C@@]4(C)CC[C@@H](O)[C@@H](C)[C@@H]4CC[C@@]32C)C1=C(CCC=C(C)C)C(=O)O (stereo partly specified) | inactive
51 | O=c1ccc2c(OCCCCc3ccccc3)c3ccoc3cc2o1 | inactive
52 | C[C@@H](NCCc1ccc(O)cc1)[C@@H](O)c1ccc(O)cc1 | inactive
53 | Cc1cc(Cn2cnc3c2C[C@@H](C(=O)O)N(C(=O)C(c2ccccc2)c2ccccc2)C3)ccc1N | inactive
54 | N=C(N)SCCc1cnc[nH]1 | inactive
55 | C=CC[C@H](N)C(=O)O | inactive
56 | N[C@H](C(=O)O)[C@H](Cc1ccccc1)C(=O)O | inactive
57 | NC(N)=N[C@@H](CCC(=O)O)C(=O)O | inactive

Row | SMILES | outcome
58 | CC(=O)O[C@H]1Cc2ccccc2N(C(N)=O)c2ccccc21 | inactive
59 | CC(N)=O | inactive
60 | Nc1ccc(N2C(=O)c3ccccc3C2=O)c(Cl)c1 | inactive
61 | N[C@H](C(=O)O)[C@H]1C[C@@H]1C(=O)O | inactive
62 | CN1C2CCC1CC(OC(c1ccccc1)c1ccccc1)C2 (stereo unspecified) | inactive
63 | N[C@H](C(=O)O)[C@H](O)C(=O)O | inactive
64 | CCCCCC(O)CCCC(=O)O (stereo unspecified) | inactive
65 | CCCCCCCCCCCCCCC[C@H](O)[C@H](N)CO | inactive
66 | OC[C@H]1O[C@@H](n2cnc3cncnc32)[C@H](O)[C@@H]1O | inactive
67 | c1ccc2nc(C3=NCCN3)ccc2c1 | inactive
68 | CCCCCCCCCC(=O)NC(CN1CCOCC1)[C@H](O)c1ccccc1 (stereo partly specified) | inactive
69 | COc1ccccc1N1CCN(CCCNc2c(C)c(=O)n(C)c(=O)n2C)CC1 | inactive
70 | Nc1ccc(CCNc2ncnc3c2ncn3C2OC(CO)C(O)C2O)cc1 (stereo unspecified) | inactive
71 | CN(C)C(=O)/N=N/C(=O)N(C)C | inactive
72 | CCC(=O)N1CCN(C(=O)c2ccccc2)CC1 | inactive
73 | CCCn1c(=O)c2[nH]c(C3CCCC3)nc2n(CCC)c1=O | inactive
74 | O=C(O)/C(=C/c1c(C(=O)O)[nH]c2cc(Cl)cc(Cl)c12)c1ccccc1 | inactive
75 | CC1=C(C(=O)O)N2C(=O)[C@@H](NC(=O)C(N)C3=CCC=CC3)[C@H]2SC1 (stereo partly specified) | inactive
76 | CCC1(O)CC2CN(CCc3c([nH]c4ccccc34)[C@@](C(=O)OC)(c3cc4c(cc3OC)N(C)C3[C@]45CCN4CC=C[C@@](CC)([C@@H](OC(C)=O)[C@]3(O)C(=O)OC)[C@H]45)C2)C1 (stereo partly specified) | inactive
